# From PubChem BioAssay
# Only some compounds are listed: those with a hit (about 4.7% of all), similar ones and a draw of the others.
# D1 ag – activates the human D1 dopamine receptor | P21728 | HEK293 T-REx D1 cells, calcium flux, agonist mode | activation, % at 2 µM | actives 1% (n = 360,000); further: 0% is about no effect
# Target sequence (P21728 whole entry, looked up): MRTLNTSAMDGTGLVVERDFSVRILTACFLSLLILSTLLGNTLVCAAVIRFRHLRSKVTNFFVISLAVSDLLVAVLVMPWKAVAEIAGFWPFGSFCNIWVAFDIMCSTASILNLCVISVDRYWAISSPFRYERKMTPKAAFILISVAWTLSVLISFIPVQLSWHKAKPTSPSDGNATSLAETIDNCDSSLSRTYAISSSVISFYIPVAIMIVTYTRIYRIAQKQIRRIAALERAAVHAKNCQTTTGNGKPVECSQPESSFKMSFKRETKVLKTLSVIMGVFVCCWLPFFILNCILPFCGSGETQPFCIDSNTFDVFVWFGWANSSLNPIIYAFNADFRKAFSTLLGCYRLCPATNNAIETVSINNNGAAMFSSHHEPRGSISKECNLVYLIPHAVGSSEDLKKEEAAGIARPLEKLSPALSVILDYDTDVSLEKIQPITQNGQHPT
#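 Agonism was scored from calcium flux recorded over 180 s (1 read/s) after pintool compound addition, following a 10-cycle baseline. Cells were inducible force-coupled HEK293 TREx D1, plated overnight at 30 C and loaded with no-wash calcium dye.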
# TRHR agonist – agonists of human TRH receptor; AID 493084; activation, % at 2 µM; TRHR cells, calcium flux fluo-8, FDSS agonist mode; actives 0.18% (n = 360,000); further: 0% is about no effect
#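 In this calcium-flux screen, cells bearing human TRHR are dye-loaded with fluo-8, baselined for 10 cycles, then exposed to library compounds; positive kinetic calcium responses during the agonist phase mark hits, with TRH as control.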
# D1 antag – blocks dopamine activation of the human D1 receptor. activity change, negative = inhibition, % at 10 µM. AID 504652. actives 3.2% (n = 360,000). HEK293 TREx D1 cells, calcium flux, dopamine EC80; active compounds read low. P21728; in the data active means activity change below about -30%; further: on the % scale 0 is the no-effect control and ±100 the full control effect
#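 Calcium flux readout: force-coupled, inducible Hek293 Trex D1 line, cells induced overnight at 30 C with tetracycline, dye-loaded 30–90 min at RT. Antagonism scored against EC80 dopamine challenge given 180 s after compound.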
# TRHR enhancer – TRH receptor (human) allosteric enhancement; AID 493056; TRHR cells, fluo-8 calcium fluorescence, EC20 TRH enhancement; P34981; actives 0.66% (n = 360,000); enhancement, % at 2 µM; in the data active means enhancement above about 30%; further: 0% is about no effect
#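 TRHR-expressing cells loaded with fluo-8 calcium dye were read kinetically (ex 480/em 530) during compound addition, then stimulated with an EC20 of TRH (10 nM final). Enhancement of the Gq-mediated intracellular calcium response was scored.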
# D1 potentiator – human D1 dopamine receptor positive modulation; potentiation, % at 10 µM; AID 504651; actives 0.036% (n = 360,000); HEK293 TREx D1 cells, calcium flux, dopamine EC20 potentiation; P21728; in the data active means potentiation above about 30%; further: 0% is about no effect
# Numbers without * were called inactive; · = not tested or not shown. Unless noted, no stated cut-off is given here; in the data, active means activation above about 30%; inactive means the rest.
SMILES,D1 ag,TRHR agonist,D1 antag,TRHR enhancer,D1 potentiator
CC(C)c1ccc(NC(=O)CSc2nc(=O)n(Cc3ccccn3)c3c2CCC3)cc1,-1,0,·,4,2
CCc1nn(CC(=O)NCCCN(C)Cc2ccccc2)c(=O)c2cc3sc(C)cc3n12,3,-1,-37*,2,3
COc1ccc(N2CCN(C(c3cc(OC)ccc3OC)c3nnnn3Cc3ccco3)CC2)cc1 (configuration not stated),2,-1,1,39*,-1
N#Cc1c(-c2ccccc2)cc(C2CC2)nc1N,31*,-1,-12,5,-8
COc1ccc(N2CCN(c3nc4ccccc4n4c(C)nnc34)CC2)cc1,0,0,-76*,0,-5
O=C(Nc1nnc(C(F)(F)F)s1)c1ccc(Br)s1,37*,5,-43*,-8,-7
COc1ccc(C2C(C(=O)c3cccs3)=C(O)C(=O)N2c2nncs2)cc1 (configuration not stated),67*,36*,-21,3,-3
Cc1cc2c(s1)c1cnn(Cc3ccccc3F)c(=O)c1n2Cc1ccccc1F,3,1,-3,-3,15
Cc1ccc(CNC(=O)CCCn2c(=O)c3ccccc3n(CC(=O)C(C)(C)C)c2=O)cc1,1,-1,12,-7,-3
Cc1cccc(Cn2nnc(C(=O)Nc3cc(C)ccc3C)c2N)c1,10,0,15,-10,3
Cc1ccc(C2N3CC4(C)CN2CC(c2ccccc2)(C3)C4=O)cc1 (configuration not stated),1,1,-7,1,-1
CCOc1ccc(S(=O)(=O)Nc2ccc(-c3ccc(OC)nn3)cc2)cc1,20,2,2,10,-1
COc1ccc(Cl)cc1NC(=O)CCS(=O)(=O)c1cccc2nonc12,-1,0,41,11,2
COc1ccc(C(=O)N(C)CCCC2CCCC2)cc1OC1CCN(C(C)C)CC1,17,0,-47*,3,-3
COc1ccc(-c2nc(SCCOc3cc(C)ccc3C(C)C)n3[nH]c(=O)cc3n2)cc1,2,1,-2,-3,-1
COc1cc(-c2noc(CCC(=O)Nc3cc(C)ccc3C)n2)cc(OC)c1OC,0,0,-10,-9,1
CCCN(C(=O)c1cc2c(=O)oc3ccccc3c2s1)c1ccccc1C,5,0,1,-2,-1
Cc1cc2ccccc2n1CCNCc1c(C(=O)N2CCOCC2)nc2ccccn12,5,0,1,2,-1
Cc1ccc2c(c1)c1c(c(=O)n(-c3cccc(Cl)c3)c(=O)n1CC(=O)c1ccc(Cl)cc1)n2C,7,-1,-1,5,0
COc1ccc(Br)cc1CNC(=O)CN1C(=O)CSc2ccc(S(=O)(=O)N3CCOCC3)cc21,-1,-1,-7,-9,-1
COc1cc(NC(=O)C2CCN(S(=O)(=O)Cc3ccccc3)CC2)c(OC)cc1Cl,-3,0,-4,-2,-2
CCOc1cc(C(=O)Nc2cc(C)ccc2C)ccc1OCC(=O)N1CCCCC1,2,0,-90*,0,-11
CC(C)c1ccc(NC(=O)CN(C)S(=O)(=O)c2ccc3c(c2)n(C)c(=O)c(=O)n3C)cc1,1,-1,18,0,-1
NC(=O)c1oc2ccccc2c1NC(=O)CN1CCCCC1,-1,0,-12,-8,-8
COC(=O)Cc1ccc(NC(=O)c2ccc3c(c2)C(=O)N(CC2CCCO2)C3=O)cc1 (configuration not stated),8,1,-3,-3,-9
SMILES,D1 ag,TRHR agonist,D1 antag,TRHR enhancer,D1 potentiator
CC1CCN(C(=S)Nc2ccc(SC(F)F)cc2)CC1,5,0,-41*,-2,-4
C/C(=N\NC(=O)c1cc(C)nc2ccccc12)c1ccncc1,0,0,-43*,2,-3
CN(c1ccc(C(=O)Nc2ccc(CC#N)cc2)cc1)S(C)(=O)=O,3,1,-34*,3,-3
CCC1CN(C(=O)C2CCN(S(=O)(=O)c3c(C)noc3/C=C/c3ccccc3F)CC2)c2cc(C)ccc2O1 (configuration not stated),13,0,4,-2,-2
Cc1ccc(NC(=O)CSc2ccccc2)cc1S(=O)(=O)N1CCCCC1,11,1,2,-3,-2
CC(OC(=O)c1ccc2c(=O)n3c(nc2c1)CCCCC3)C(=O)Nc1ccc(F)cc1Cl (configuration not stated),0,0,-37*,1,-4
Cc1ccc2onc(CC(=O)Nc3cc(F)ccc3F)c2c1,-1,0,-81*,-6,-3
CCCn1c(=O)n(-c2ccccc2)c(=O)c2sc3ccccc3c21,1,0,2,20,-1
COc1ccc(S(N)(=O)=O)cc1C(=O)NCCCN1CCN(c2ccccc2OC)CC1,2,1,-12,-3,-14
CCCCCCCOC(=O)C[N+](C)(C)CCOC1CC2CCC1(C)C2(C)C (configuration not stated),131*,1,42,-1,6
CCOC(=O)NN=C1CN(S(=O)(=O)c2ccc(C)cc2)C1,0,0,0,8,-7
COc1ccc(N(C(=O)COc2c(C)cccc2C)S(=O)(=O)c2ccc(Cl)cc2)cc1,5,0,-13,-1,0
CSc1ccc(C(=O)C2CCCN(Cc3cccn3-c3cccnc3)C2)cc1 (configuration not stated),2,1,-3,-9,8
COc1ccc(C(CNC(=O)c2ccccc2C)N2CCCC2)cc1 (configuration not stated),1,1,5,8,-2
Cc1ccccc1CC(=O)OCC(=O)Nc1ccc(C)c(S(=O)(=O)N2CCCCC2)c1,79*,1,-35*,-2,·
CCOc1cc(CNCc2ccccc2)ccc1OCc1ccc(Cl)cc1,35*,4,-20,12,3
O=C1S/C(=C/c2ccc(N3CCOCC3)o2)C(=O)N1Cc1ccc(F)cc1,83*,35*,-4,-6,-5
COc1ccc(C(=O)C2CCCN(Cc3c(F)ccc(F)c3F)C2)c(OC)c1 (configuration not stated),1,0,14,-2,-8
O=C(Nc1ccc(F)c(Cl)c1)C1CCCN(S(=O)(=O)c2cccc3nsnc23)C1 (configuration not stated),-1,2,-11,-7,2
COc1cc(OC)c(C2Nc3c(C)cccc3-c3cc(C)nn32)cc1OC (configuration not stated),3,-1,-7,31*,-5
